Compound activity (PubChem BioAssay)
An excerpt weighted towards active compounds, which were near 19% of everything screened.
HT1080NT lethal: kills 2HG-producing HT-1080-NT fibrosarcoma cells | AID 686970 | HT-1080-NT fibrosarcoma viability, CellTiter-Glo ATP luminescence, 48 h | Potency, µM (highest dose often 46.1 µM), for inactives: at the highest dose activity, negative = less viability, most hits filed as cytotoxic | hit rate 1.6% among 360,000;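 note: NT is the 2HG producing partner of a matched IDH1 knockdown line; 0% = DMSO-treated cells and -100% = media-only wells without cells; nearly all actives have a fitted effect of over 55% in size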
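Fibrosarcoma NT cells, 750 per well in 5% FBS RPMI, were exposed to compound for 48 hours. Viability: CellTiter-Glo luminescence.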
TDP1 cell CPT: DT40-hTDP1 cell growth loss with CPT; hit rate 12% among 420,000; Potency, µM (doses to about 46.2 µM), inactives show at the highest dose activity change, negative = growth inhibition, hits mostly inhibitors; AID 686979; chicken DT40 Tdp1-/-;hTDP1 cells + 20 nM CPT, ATP luminescence, 48 h; note: nearly all actives have a fitted effect of over 55% in size
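Cell growth measured by CellTiter-Glo luminescence after a minimum 48 h, 37 C compound exposure with 20 nM CPT in Tdp1-knockout DT40 cells stably expressing hTDP1, seeded 400/well; qHTS titration format.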
DT40 TDP1 no CPT: qHTS for Inhibitors of human tyrosyl-DNA phosphodiesterase 1 (TDP1): qHTS in cells in absence of CPT; DT40 Tdp1-/- hTDP1 cells, no CPT, ATP luminescence, 48 h; Potency, µM (top dose mostly 46.2 µM), inactives show top-dose activity change, negative = growth inhibition, hits mostly inhibitors; hit rate 15% among 420,000; AID 686978, 2013; note: nearly all actives have a fitted effect of over 55% in size
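Cells were dispensed at 400 per well, compounds added by pin tool, plates incubated ≥48 hr at 37 °C, then CellTiter-Glo added for 30 min at room temperature before luminescence reading. Line: DT40 Tdp1-/- complemented with hTDP1; camptothecin omitted.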
KB-V1 MDR tox: KB-V1 MDR subline cytotoxicity; KB-V1 MDR cells viability, CellTiter-Glo, 72 h; Potency, µM (highest dose often 46.1 µM), actives largely listed as cytotoxic; hit rate 3.4% among 400,000; AID 1347076; note: nearly all actives have a fitted effect of over 60% in size
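KB-V1, DMEM (no phenol red) + 10% FBS; cpd pin-transferred, titration series; 72 h, 37 degrees C; CellTiter-Glo, luminescence. Data normalized, curve-fit.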
KB-3-1 cytotox: kills parental KB-3-1 adenocarcinoma cells; KB-3-1 viability, CellTiter-Glo ATP luminescence, 72 h; Potency, µM (highest dose often 46.1 µM), hits mostly cytotoxic; hit rate 1.4% among 400,000; AID 1347075; note: nearly all actives have a fitted effect of over 60% in size
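Cells are dispensed, compounds pinned in, plates held at 37 °C for 72 h, then CellTiter-Glo is added and luminescence read after 10 minutes. Cell line: parental KB-3-1 in phenol-red-free DMEM, 10% FBS.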
HT1080 IDH1KD tx: HT-1080 IDH1 knockdown cell toxicity (counter line); Potency, µM (titrated, usually from 46.1 µM), for inactives: top-dose activity, negative = toxicity, usual class: cytotoxic; hit rate 2% among 360,000; HT-1080 IDH1 knockdown viability, ATP luminescence, 48 h;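 note: 0% = DMSO wells and -100% = cell-free medium wells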
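HT-1080-IDH1KD cells (IDH1 knocked down), 750/well in RPMI with 5% FBS, treated with compound 48 h at 37 degrees C. Viability by CellTiter-Glo luminescence, normalised to DMSO and no-cell wells; concentration-response curves classed.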
The depositor's hits bear a star; i = inactive; u = inconclusive; x = not tested or not shown; [ ] = dose if it differs, or a comment. Calls come from the whole dose curve; as a rule, active = well fitted curve in the direction sought with a large enough effect; inconclusive = small, poorly fitted or top-dose-only effect, or another doubt; inactive = no such curve, though single readings can be large; an effect the other way counts as inactive or inconclusive. Unless noted, % is set by controls: 0 for no effect and ±100 for the full control effect; potency is the fitted concentration of half-maximal effect.

SMILES	HT1080NT lethal	TDP1 cell CPT	DT40 TDP1 no CPT	KB-V1 MDR tox	KB-3-1 cytotox	HT1080 IDH1KD tx
Cc1ccc2nc(Cl)c3cc(C(=O)N4CCCCC4)sc3c2c1	x	u	-101%	i	i	x
CC1(C(=O)Nc2cnc3ccccc3c2)CCN1Cc1ccc(-c2ccccc2)o1 (stereo not drawn)	-21%	u	16µM*	u	i	1%
Cn1c(C(O)c2ccc3c(c2)OCO3)nc2ccccc21 (stereo not drawn)	-1%	16µM*	u	i	i	-1%
CCC1=NN(C(=O)C(=O)Nc2ccccc2OC)C(O)(C(F)(F)F)C1 (stereo not drawn)	2.8µM*	-7%	u	i	i	1.4µM*
Cc1oc(-c2cccc(NC(=O)c3ccccn3)c2)nc1CNC(=O)c1cc(F)c(F)cc1F	x	-10%[9.04 µM]	-14%	x	x	x
COc1ccc(C2N(C(=O)CN3CCCC3)CCCN2S(=O)(=O)c2ccccc2)cc1 (stereo not drawn)	-23%	-2%	3%	i	i	-2%
Cc1ccc(S(=O)(=O)NCCC(=O)NC(C)CCc2ccccc2)cc1 (stereo not drawn)	4%	9%	u	i	i	-1%
NS(=O)(=O)c1ccc(NC(=O)c2ccc3c(c2)CCN3S(=O)(=O)c2ccccc2)cc1	-28%	23µM*	10µM*	u	i	u
O=C(CN1CCN(c2ccccc2)CC1)Nc1ccncc1	9%	u	18µM*	i	i	-1%
Nc1nonc1N/N=C/c1c(O)ccc2ccccc12	-17%	32%	-54%	u	u	u
COc1ccc(Nc2nc(N)nc(CSC(=S)N3CCCCC3C)n2)cc1 (stereo not drawn)	u	u	18µM*	u	i	u
CCOC(=O)c1ccc(N2C(=O)c3n[nH]c(-c4ccco4)c3C2c2cccc(O)c2)cc1 (stereo not drawn)	x	21µM*	21µM*	i	i	x
CC1(OC(=O)CCc2ccccc2)C(=O)C=C2C=C(c3ccc(C#N)cc3)N(c3ccccc3)C=C2C1=O (stereo not drawn)	-4%	u	13µM*	i	i	-3%
Cc1coc2c(C)c3oc(=O)c(CCC(=O)NCCC(=O)O)c(C)c3cc12	3%	23%	-1%	i	i	0%
BrC(=C\c1ccccc1)/C=N/Nc1nc(N2CCOCC2)nc(N2CCOCC2)n1	u	2.3µM*	13µM*	i	i	u
Cc1ccc2nc3c(cc(C(=O)NCCc4ccccc4)c(=N)n3CCN3CCOCC3)c(=O)n2c1	-16%	u	26µM*	u	i	u
CN(C(=O)c1ccc(NC(=O)Cc2cccc(NC(=O)C3CCCN(C(=O)C4CCCCC4)C3)c2)cc1)C1CCCC1 (stereo not drawn)	-3%	21µM*	u	i	i	-2%
CCc1cc2c(=O)n(Cc3ccco3)c(SCC(=O)NC3CCS(=O)(=O)C3)nc2s1 (stereo not drawn)	19%	u	-27%	i	i	1%
O=C(c1cc(Cl)ccc1Cl)N1CCN(c2ccccn2)CC1	-2%	-15%	-11%	u	i	-3%
CC(C)N=c1cc2n(-c3ccc(Cl)cc3)c3ccccc3nc-2cc1Nc1ccc(Cl)cc1	-1%	13µM*	16µM*	u	i	-6%
CCOC(=O)c1c(C)c(-c2ccccc2)n(CC(=O)NCCC(C)C)c1C	13%	u	10µM*	i	i	6%
COc1ccc(CCC2CCNCC2)cc1	7%	u	18µM*	i	i	4%
Oc1ccc(/C=N/Nc2ccc3ccccc3c2)c(O)c1	-29%	-6%	-12%	i	i	-21%
CCn1c(CN2CCCCC2)nc2cc(NC(=O)COc3ccc(C(C)(C)C)cc3)ccc21	x	12µM*	8.2µM*	i	i	x
